Measured values: PubChem BioAssay (NCATS)
Values joined by “and” are separate entries in the source; they are usually repeats but may differ in a detail not shown here. Identical values can stand only once. Records with an inconclusive call do not appear. Active and inactive are the calls of the source. Unless noted, calls come from the whole dose curve; as a rule, active = well fitted curve in the direction sought with a large enough effect; inconclusive = small, poorly fitted or top-dose-only effect, or another doubt; inactive = no such curve, though single readings can be large; an effect the other way counts as inactive or inconclusive.

Key:
[1] = target: Glucocorticoid receptor (Homo sapiens) (UniProt P04150); assay: GR-GFP Redistribution (AID 450;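 active = compounds whose dose series gives a full or clear partial fitted curve of increased nuclear translocation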; note: potency is the fitted concentration of half-maximal effect); settings: U2OS GR-GFP nuclear translocation, laser cytometry, 2 h
[2] = target: Glucocorticoid receptor (Homo sapiens) (UniProt P04150); assay: GR-EFC Redistribution (AID 451; calls by dose curve; note: potency is the fitted concentration of half-maximal effect); settings: CHO-K1 GR-EFC translocation, beta-gal luminescence, 2 h
How it was run: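 CHO-K1 cells expressing nuclear EA and GR-ED fragments of b-gal; compounds titrated up to 46 uM final, 2 h at 37 C. GR nuclear translocation read as complemented b-gal luminescence after 1 h RT detection.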

[3] = target: Mitogen-activated protein kinase 10 (Mus musculus) (UniProt Q61831); assay: JNK3 AlphaScreen Assay (AID 530; active = well fitted curve in either direction with a large enough effect, not every such curve was filed as active;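 note: kinase came from lysate of stimulated human HepG2 cells; signal reports phosphorylation of biotinylated GST-cJun 1-79 at Ser73 with 10 µM ATP; % is set by controls: 0 for no effect and ±100 for the full control effect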); settings: JNK3 lysate, c-Jun phosphorylation; series mostly up to 57.1 µM
How it was run: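 HepG2 lysate (IL-1b/TNFa pre-activated) + biotin-GST-cJun 1-79 + anti-pSer73 cJun; cpd titration, 15 min RT; ATP 10 uM start; Tris pH 7.6, MgCl2, DTT, vanadate; beads in EDTA buffer; AlphaScreen.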

[4] = qHTS Assay for Lipid Storage Modulators (AID 1519; calls by dose curve; note: potency is the fitted concentration of half-maximal effect; for activity change, negative = inhibition: % is set by controls: 0 for no effect and ±100 for the full control effect); settings: Drosophila S3 cells, BODIPY lipid droplet/cell ratio, laser cytometry, cells loaded with oleic acid; for activity change, negative = inhibition: at 57.5 µM (top of the series)
How it was run: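 Cells seeded at 5,000 per well were treated with compounds over a concentration series and loaded with oleic acid (400 uM, as added). Lipid droplet fluorescence (488 nm excitation, 500-530 nm channel) was read by laser-scanning cytometry and normalized to 20 uM Triacsin C.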

[5] = target: Ubiquitin carboxyl-terminal hydrolase 1 (Homo sapiens) (UniProt O94782); assay: Inhibitors of USP1/UAF1: Pilot qHTS (AID 504865); settings: purified USP1/UAF1, Ub-rhodamine cleavage fluorescence; series mostly up to 114 µM;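 note: rhodamine fluorescence freed from ubiquitin-rhodamine substrate followed over time; top concentration of the series differs between compounds; % is set by controls: 0 for no effect and ±100 for the full control effect; nearly all actives have a fitted effect of over 35% in size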
How it was run: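 1nM USP1/UAF1 + cpd, 15 min RT; start w/ Ub-Rho 150nM final; kinetic FL 480/540 nm, 6 reads q60 s. Buffer 50mM HEPES pH 7.8, 0.5mM EDTA, 1mM TCEP, 0.01% Tween-20, 0.1 mg/ml BSA.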

[6] = target: DNA dC->dU-editing enzyme APOBEC-3G (Homo sapiens) (UniProt Q9HC16); assay: qHTS for inhibitors of Vif-A3G interactions: Validation (AID 588379); settings: Vif-A3G protein interaction assay; series mostly up to 46.1 µM; note: 0% is about no effect
How it was run: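 Yellow fluorescence (Ex 488, Em 500-530) of Vif-coexpressing HeLa A3G-eYFP cells, scanned by Acumen cytometer, reports blocked A3G degradation. Cells plated at 700/well overnight at 37 deg C before compound addition, then a further overnight compound incubation at 37 deg C.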

[7] = test system: Zika virus NS2B-NS3 protease; assay: Primary screen GU AMC qHTS for Zika virus inhibitors (AID 1347154); settings: Zika NS2B-NS3 unlinked protease, AMC fluorogenic substrate; series mostly up to 54.1 µM;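 note: 0% = no-inhibitor control and -100% = no-enzyme control; nearly all actives have a fitted effect of over 70% in size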
How it was run: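 Unlinked Zika NS2B hydrophilic domain–NS3 protease complex at 25 nM in 10 mM Tris-HCl pH 8.0, 0.01% Tween 20, with an AMC peptide substrate. Fluorescence change (340/450 nm) over 15 min at room temperature, normalized to controls, fitted to 4-parameter Hill.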

[8] = Primary qHTS for small molecule stabilizers of the endoplasmic reticulum resident proteome: Secreted ER Calcium Modulated Protein (SERCaMP) assay (AID 1508630); settings: SH-SY5Y GLuc-SERCaMP (Gaussia luciferase released on ER calcium loss) secretion, thapsigargin, luminescence; series mostly up to 38.4 µM; note: % is set by controls: 0 for no effect and ±100 for the full control effect
How it was run: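 The SH-SY5Y reporter protocol was run at 3 concentrations up to 38.3 uM (primary) or 11 concentrations (follow-up): 16 h compound, 100 nM thapsigargin for 4 h, then extracellular luciferase luminescence.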

[9] = target: Cytochrome P450 1A2 (Homo sapiens) (UniProt P05177); assay: p450-cyp1a2 (AID 410; calls by dose curve; note: potency is the fitted concentration of half-maximal effect); settings: recombinant CYP1A2, luciferin-ME demethylation, luminescence; series mostly up to 57 µM
How it was run: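 Read-out is luminescence from luciferin produced by CYP1A2 demethylation of Luciferin-ME (100uM, at Km). Detection reagent stopped the 60 min NADPH-dependent reaction; signals were normalized to 57 uM furafylline.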

[10] = target: 3',5'-cyclic-AMP phosphodiesterase 4B (Homo sapiens) (UniProt Q07343); assay: qHTS Assay for Inhibitors of PDE-IV (AID 607; active = well fitted activation curve with a large enough effect in the main read-out, with a control signal flat, not every such curve was filed as active; note: % of control where 0% means no effect); settings: HEK293 ACTOne CNG channel cells, membrane potential fluorescence; series mostly up to 22.9 µM
How it was run: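 Live HEK293 cells with a modified cyclic nucleotide-gated (CNG) channel report intracellular cAMP via membrane-potential dye fluorescence (ex 535/em 590 nm). Endogenous PDE-IV was targeted. Compounds were tested at up to 22.9 uM final; RO 20-1724 100 uM served as control.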

[11] = target: Guanine nucleotide-binding protein G(i) subunit alpha-1 (Homo sapiens) (UniProt P63096); assay: qHTS Assay for Inhibitors of RGS12 GoLoco Motif Activity (Green Fluorophore) (AID 879); settings: Galphai1/FITC-RGS12 GoLoco peptide, fluorescence polarization; series mostly up to 57.1 µM;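 note: 0% = labeled peptide with Gαi1 and full inhibition = labeled peptide alone without protein; negative values mean loss of peptide binding seen as reduced polarization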
How it was run: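 A drop in FITC polarization marked displacement of the FITC-tagged RGS12 GoLoco peptide (10 nM) from Gαi1 (50 nM). Compounds were incubated 10 min at room temperature in Tris pH 7.5 buffer containing 150 mM NaCl, 0.1 mM GDP and 0.05% NP40; unlabeled peptide titration served as control.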

[12] = target: Cytochrome P450 3A4 (Homo sapiens) (UniProt P08684); assay: qHTS Assay for Activators of Cytochrome P450 3A4 (AID 885); settings: recombinant CYP3A4, Luciferin-PPXE luminescence, 60 min; series mostly up to 57.1 µM; note: nearly all actives have a fitted effect of over 65% in size
How it was run: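 Using 20nM recombinant human CYP3A4 in potassium phosphate (200mM), substrate Luciferin-PPXE at 25uM, luminescent luciferin detection followed a 60-min RT NADPH reaction; data scaled to 57 uM ketoconazole.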

[13] = target: Pyruvate kinase (Leishmania mexicana) (UniProt Q27686); assay: qHTS Validation Assay for Inhibitors of Leishmania Mexicana Pyruvate Kinase (AID 945);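 note: 0% = DMSO only neutral control wells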; settings: purified L. mexicana pyruvate kinase, enzyme activity, E451W mutant enzyme; series mostly up to 57.5 µM
How it was run: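 The enzyme is a highly purified E451W mutant of LmPYK used at 0.2 nM. It converts 0.5 mM PEP and 0.1 mM ADP over 1 h at room temperature; product ATP is quantified by luciferase luminescence relative to DMSO controls.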

[14] = target: Pyruvate kinase PKM (Homo sapiens) (UniProt P14618); assay: qHTS Assay for Activators of Human Muscle Pyruvate Kinase (AID 954; active = well fitted curve in the direction sought with a large enough effect, not every such curve was filed as active;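 note: 0% = uninhibited enzyme and -100% = no enzyme or full thiadiazolimine inhibition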); settings: purified human muscle pyruvate kinase, luciferase-coupled luminescence, 1 h; series mostly up to 57.5 µM
How it was run: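 Screening used highly purified human pyruvate kinase M2 under submaximal activity, with PEP at its Km and ADP below Km. After an hour at room temperature, ATP was read by luciferase luminescence.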

[15] = target: Alpha-galactosidase A (Homo sapiens) (UniProt P06280); assay: Counterscreen for Glucocerebrosidase Inhibitors: qHTS Assay for Human alpha-Galactosidase at pH 4.5 (AID 992); settings: purified enzyme, fluorogenic substrate; series mostly up to 76.9 µM; note: 0% is about no effect
How it was run: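 Each compound is preincubated briefly with 2 nM enzyme before substrate addition (80 uM); plates then sit 20 min at ambient temperature, are quenched with 1M NaOH/1M glycine, and read fluorometrically.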

[16] = target: alpha-glucosidase (Oryza sativa, rice) (UniProt Q653V4); assay: Counterscreen for Glucocerebrosidase Inhibitors: qHTS Assay for Rice alpha-Glucosidase at pH 5.0 (AID 997); settings: rice alpha-glucosidase enzyme activity; series mostly up to 76.9 µM;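 note: 0% = full activity with enzyme and -100% = basal without enzyme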
How it was run: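 Endpoint fluorogenic assay at pH 5.0: compounds (0.7 nM to 77 uM) titrated against 4 nM rice enzyme and 400 uM 4-MU-alpha-glucoside for 20 min at room temperature; NaOH/glycine stop, read ex 365/em 440 nm, Hill-fitted AC50.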

[17] = measured here: cell count channel max response
[18] = measured here: lipid channel max response

3',5'-cyclic-AMP phosphodiesterase 4B (Homo sapiens), sequence (Q07343 whole entry, looked up): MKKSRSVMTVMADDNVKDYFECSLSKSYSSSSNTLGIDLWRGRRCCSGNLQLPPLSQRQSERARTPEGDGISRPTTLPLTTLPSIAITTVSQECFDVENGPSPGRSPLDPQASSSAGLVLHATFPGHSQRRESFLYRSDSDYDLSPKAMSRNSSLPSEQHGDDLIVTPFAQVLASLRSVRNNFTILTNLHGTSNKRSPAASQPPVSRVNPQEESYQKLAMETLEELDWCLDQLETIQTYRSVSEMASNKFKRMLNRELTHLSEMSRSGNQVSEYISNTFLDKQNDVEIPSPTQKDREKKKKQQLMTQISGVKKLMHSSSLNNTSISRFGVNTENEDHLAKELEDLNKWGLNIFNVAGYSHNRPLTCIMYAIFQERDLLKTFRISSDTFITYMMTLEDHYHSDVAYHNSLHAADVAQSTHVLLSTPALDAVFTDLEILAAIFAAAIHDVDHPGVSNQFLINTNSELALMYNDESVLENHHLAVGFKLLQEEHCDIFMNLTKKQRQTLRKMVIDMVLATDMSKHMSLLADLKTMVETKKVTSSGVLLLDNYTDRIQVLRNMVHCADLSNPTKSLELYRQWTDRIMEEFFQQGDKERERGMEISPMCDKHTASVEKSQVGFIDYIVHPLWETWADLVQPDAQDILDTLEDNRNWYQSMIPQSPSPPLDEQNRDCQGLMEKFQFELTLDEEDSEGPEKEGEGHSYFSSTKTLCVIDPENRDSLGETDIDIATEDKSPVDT
Cytochrome P450 1A2 (Homo sapiens), sequence (P05177 whole entry, looked up): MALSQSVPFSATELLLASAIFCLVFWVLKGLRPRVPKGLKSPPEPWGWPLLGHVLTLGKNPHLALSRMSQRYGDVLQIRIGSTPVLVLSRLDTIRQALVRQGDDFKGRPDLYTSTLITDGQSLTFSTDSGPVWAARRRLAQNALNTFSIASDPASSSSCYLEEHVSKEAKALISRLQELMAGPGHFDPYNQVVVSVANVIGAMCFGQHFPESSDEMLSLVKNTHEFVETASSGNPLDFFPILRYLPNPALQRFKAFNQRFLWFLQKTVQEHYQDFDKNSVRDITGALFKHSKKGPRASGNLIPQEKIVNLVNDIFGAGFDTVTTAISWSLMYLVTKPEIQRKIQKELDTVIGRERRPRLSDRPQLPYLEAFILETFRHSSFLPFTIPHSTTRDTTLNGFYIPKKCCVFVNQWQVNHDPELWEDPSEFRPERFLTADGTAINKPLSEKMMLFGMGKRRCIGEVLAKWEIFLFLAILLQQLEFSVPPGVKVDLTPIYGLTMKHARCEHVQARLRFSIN
Ubiquitin carboxyl-terminal hydrolase 1 (Homo sapiens), sequence (O94782 whole entry, looked up): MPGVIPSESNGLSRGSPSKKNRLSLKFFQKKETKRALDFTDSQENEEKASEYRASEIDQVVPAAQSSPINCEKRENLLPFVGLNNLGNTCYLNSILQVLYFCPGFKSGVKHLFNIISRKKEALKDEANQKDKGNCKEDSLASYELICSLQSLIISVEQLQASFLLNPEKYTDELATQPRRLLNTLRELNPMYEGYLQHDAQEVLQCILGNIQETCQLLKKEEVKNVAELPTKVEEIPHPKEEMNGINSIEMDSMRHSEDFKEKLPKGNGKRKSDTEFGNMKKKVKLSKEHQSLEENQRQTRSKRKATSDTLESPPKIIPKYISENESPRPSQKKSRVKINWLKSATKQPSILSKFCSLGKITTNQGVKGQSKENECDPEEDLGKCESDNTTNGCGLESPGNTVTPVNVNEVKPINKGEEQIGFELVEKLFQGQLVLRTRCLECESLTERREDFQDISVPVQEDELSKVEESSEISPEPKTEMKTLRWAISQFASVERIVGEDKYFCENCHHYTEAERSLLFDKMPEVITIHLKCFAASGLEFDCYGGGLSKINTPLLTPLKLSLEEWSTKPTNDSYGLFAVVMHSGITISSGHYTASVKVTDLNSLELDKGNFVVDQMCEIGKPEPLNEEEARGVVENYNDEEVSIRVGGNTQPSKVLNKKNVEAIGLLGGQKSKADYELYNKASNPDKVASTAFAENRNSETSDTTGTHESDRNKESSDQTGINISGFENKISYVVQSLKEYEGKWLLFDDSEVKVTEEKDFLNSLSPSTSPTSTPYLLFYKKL
Glucocorticoid receptor (Homo sapiens), sequence (P04150 whole entry, looked up, the tested form may be a part): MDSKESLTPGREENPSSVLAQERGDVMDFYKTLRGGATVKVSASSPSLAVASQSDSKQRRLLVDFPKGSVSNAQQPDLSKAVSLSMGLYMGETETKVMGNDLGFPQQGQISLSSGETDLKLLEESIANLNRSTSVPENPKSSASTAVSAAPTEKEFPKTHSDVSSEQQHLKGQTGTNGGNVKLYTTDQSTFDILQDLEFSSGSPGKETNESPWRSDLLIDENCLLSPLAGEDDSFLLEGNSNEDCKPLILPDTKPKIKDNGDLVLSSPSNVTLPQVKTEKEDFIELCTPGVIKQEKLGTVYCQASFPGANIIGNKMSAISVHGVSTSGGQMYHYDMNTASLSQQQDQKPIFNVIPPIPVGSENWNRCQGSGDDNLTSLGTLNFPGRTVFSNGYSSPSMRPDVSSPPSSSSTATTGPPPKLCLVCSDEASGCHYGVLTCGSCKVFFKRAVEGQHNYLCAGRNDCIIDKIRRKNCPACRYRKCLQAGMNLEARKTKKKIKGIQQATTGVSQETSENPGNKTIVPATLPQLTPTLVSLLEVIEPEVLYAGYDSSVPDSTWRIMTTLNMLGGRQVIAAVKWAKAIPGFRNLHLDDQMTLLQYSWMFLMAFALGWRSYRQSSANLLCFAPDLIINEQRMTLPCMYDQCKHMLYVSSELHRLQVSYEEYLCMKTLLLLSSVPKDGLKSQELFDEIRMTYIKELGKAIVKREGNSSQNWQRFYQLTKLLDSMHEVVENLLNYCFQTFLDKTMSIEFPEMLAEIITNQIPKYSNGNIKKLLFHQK
DNA dC->dU-editing enzyme APOBEC-3G (Homo sapiens), sequence (Q9HC16 whole entry, looked up): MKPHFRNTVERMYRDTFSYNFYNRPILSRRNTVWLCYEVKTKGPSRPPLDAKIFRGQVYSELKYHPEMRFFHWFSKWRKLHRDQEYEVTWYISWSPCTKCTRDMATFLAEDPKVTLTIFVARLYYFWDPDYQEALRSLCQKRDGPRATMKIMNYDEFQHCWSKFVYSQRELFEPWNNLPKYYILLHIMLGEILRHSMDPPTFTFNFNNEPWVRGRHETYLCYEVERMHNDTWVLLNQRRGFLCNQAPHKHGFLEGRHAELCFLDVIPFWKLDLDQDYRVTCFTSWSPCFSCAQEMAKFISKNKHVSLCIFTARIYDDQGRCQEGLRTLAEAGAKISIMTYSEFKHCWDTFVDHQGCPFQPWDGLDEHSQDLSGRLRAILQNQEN
Pyruvate kinase PKM (Homo sapiens), sequence (P14618 whole entry, looked up): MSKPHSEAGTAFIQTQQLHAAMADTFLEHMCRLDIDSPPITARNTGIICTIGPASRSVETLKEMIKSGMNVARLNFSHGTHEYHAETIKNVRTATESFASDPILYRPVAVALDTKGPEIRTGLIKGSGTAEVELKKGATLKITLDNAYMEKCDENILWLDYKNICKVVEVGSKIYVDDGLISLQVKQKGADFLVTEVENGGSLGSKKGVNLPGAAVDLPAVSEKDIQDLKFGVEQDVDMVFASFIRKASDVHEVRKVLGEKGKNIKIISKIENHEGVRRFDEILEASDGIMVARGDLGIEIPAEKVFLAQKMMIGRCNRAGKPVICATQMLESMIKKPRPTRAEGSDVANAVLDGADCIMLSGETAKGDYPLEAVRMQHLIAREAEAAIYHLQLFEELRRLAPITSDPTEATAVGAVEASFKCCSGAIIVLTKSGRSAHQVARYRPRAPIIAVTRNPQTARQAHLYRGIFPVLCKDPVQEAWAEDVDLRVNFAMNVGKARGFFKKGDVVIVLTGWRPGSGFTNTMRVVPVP
Cytochrome P450 3A4 (Homo sapiens), sequence (P08684 whole entry, looked up): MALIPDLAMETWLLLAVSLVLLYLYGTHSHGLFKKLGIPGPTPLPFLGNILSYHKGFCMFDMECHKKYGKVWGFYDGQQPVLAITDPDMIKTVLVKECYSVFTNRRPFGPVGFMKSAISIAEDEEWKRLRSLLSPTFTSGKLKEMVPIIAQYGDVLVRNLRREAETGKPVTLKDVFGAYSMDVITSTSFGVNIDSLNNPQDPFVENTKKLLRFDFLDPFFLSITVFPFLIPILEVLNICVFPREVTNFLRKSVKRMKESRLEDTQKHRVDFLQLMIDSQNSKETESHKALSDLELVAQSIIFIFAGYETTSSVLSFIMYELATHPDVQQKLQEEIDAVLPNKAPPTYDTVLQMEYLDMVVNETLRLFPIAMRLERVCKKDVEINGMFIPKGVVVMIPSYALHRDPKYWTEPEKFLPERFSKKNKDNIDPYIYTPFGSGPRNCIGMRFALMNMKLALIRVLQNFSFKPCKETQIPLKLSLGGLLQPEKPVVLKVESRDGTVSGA
Pyruvate kinase (Leishmania mexicana), sequence (Q27686 2-499 E452W): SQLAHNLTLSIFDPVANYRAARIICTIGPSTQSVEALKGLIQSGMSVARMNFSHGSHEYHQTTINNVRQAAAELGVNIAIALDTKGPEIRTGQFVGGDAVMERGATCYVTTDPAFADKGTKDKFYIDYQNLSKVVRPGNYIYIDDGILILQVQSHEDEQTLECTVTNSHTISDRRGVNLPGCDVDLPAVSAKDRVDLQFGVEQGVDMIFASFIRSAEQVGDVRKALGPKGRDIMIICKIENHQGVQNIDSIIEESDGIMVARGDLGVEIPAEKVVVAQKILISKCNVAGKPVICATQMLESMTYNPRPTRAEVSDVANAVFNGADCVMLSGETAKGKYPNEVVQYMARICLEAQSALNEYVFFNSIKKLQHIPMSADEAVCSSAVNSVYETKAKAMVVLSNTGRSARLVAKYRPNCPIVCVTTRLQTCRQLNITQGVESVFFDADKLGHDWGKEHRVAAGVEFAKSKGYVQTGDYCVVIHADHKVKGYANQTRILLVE

CSc1nc(N)c2ncn([C@H]3O[C@H](COP(=O)(O)OP(=O)(O)O)[C@@H](O)[C@@H]3O)c2n1
inactive: Potency [1] > 46 µM | Potency [2] > 46 µM | Potency [3] | activity change, negative = inhibition [4] 8.63% | Potency [5] | Potency [6] | Potency [7] | Potency [8]
13.1%: max response [4, 17]
26.1%: max response [4, 18]

CCCCCCCCCCCCC/C=C\[C@@H](O)[C@H](CO)NC(C)=O
active: Potency [9] 20 µM
-0.444%: max response [4, 18]
9.95%: max response [4, 17]
inactive: Potency [1] > 46 µM | Potency [2] > 46 µM | Potency [3] | Potency [10] | activity change, negative = inhibition [4] -6.83% | Potency [6] | Potency [7] | Potency [8]

COc1ccccc1N1CCN(CCCCN2C(=O)CCC2=O)CC1
inactive: Potency [1] > 46 µM | Potency [2] > 46 µM | Potency [3] | Potency [10] | activity change, negative = inhibition [4] -4.36% | Potency [5] | Potency [6] | Potency [7] | Potency [8]
-1.96%: max response [4, 17]
-4.4%: max response [4, 18]

Cc1o[nH]c(=O)c1CC[C@H](N)C(=O)O
-7.36%: max response [4, 17]
-2.41%: max response [4, 18]
inactive: Potency [1] > 46 µM | Potency [2] > 46 µM | Potency [3] | activity change, negative = inhibition [4] 4.78% | Potency [5] | Potency [6] | Potency [7] | Potency [8]

N[C@@H](CCCP(=O)(O)O)C(=O)O
17.3%: max response [4, 18]
inactive: Potency [1] > 46 µM | Potency [2] > 46 µM | Potency [3] | activity change, negative = inhibition [4] -1.39% | Potency [6] | Potency [7] | Potency [8]
15.6%: max response [4, 17]

C[C@@H]1Nc2ccc(Cl)cc2S(=O)(=O)N1
-1.71%: max response [4, 17]
inactive: Potency [1] > 46 µM | Potency [2] > 46 µM | Potency [3] | Potency [10] | activity change, negative = inhibition [4] 6.73% | Potency [5] | Potency [6] | Potency [7] | Potency [8]
3.08%: max response [4, 18]

CCCCCC(=O)O[C@H](CC(=O)O)C[N+](C)(C)C
inactive: Potency [1] > 46 µM | Potency [2] > 46 µM | Potency [3] | activity change, negative = inhibition [4] 1.82% | Potency [5] | Potency [6] | Potency [7] | Potency [8]
2.66%: max response [4, 18]
0.652%: max response [4, 17]

c1ncc(CC2CCNCC2)[nH]1
inactive: Potency [1] > 46 µM | Potency [2] > 46 µM | Potency [3] | Potency [10] | activity change, negative = inhibition [4] 0.0288% | Potency [5] | Potency [6] | Potency [7] | Potency [8]
-15.8%: max response [4, 18]
-18.2%: max response [4, 17]

CC(C)(C)c1ccc(S(=O)(=O)/C=C\C#N)cc1
5.78%: max response [4, 17]
active: Potency [9] 3.98 µM and 1.58 µM | Potency [4] 31.6 µM
-82.4%: max response [4, 18]
inactive: Potency [1] > 46 µM | Potency [2] > 46 µM | Potency [10] | outcome [11] | Potency [12] | Potency [13] | outcome [14] | outcome [15] | outcome [16] | Potency [6] | Potency [7] | Potency [8]
